Hits are enriched below; roughly 20% of the tested compounds scored in any of these assays.
CHX counter: Cycloheximide Counterscreen for Small Molecule Inhibitors of Shiga Toxin. cell reporter, cycloheximide protein synthesis inhibition counterscreen. max response, %. 300,000 tested, 12% active; in the data active means max response mostly above about 13%, no sharp cut-off; inactive means mostly below about 14%; further: read at 38.3 µM for the half of the compounds with a filed dose; 0% is about no effect
Shiga inhibitor: A qHTS for Small Molecule Inhibitors of Shiga Toxin. Vero cells, Shiga toxin protein synthesis inhibition reporter. inhibition, % at 38.7 µM. 290,000 tested, 9.2% active. AID 2315, 2010; in the data active means inhibition mostly above about 28%, no sharp cut-off; inactive means mostly below about 43%; further: 0% is about no effect
HCMV inh: qHTS Assay for inhibitors of the human cytomegalovirus (HCMV) | HFF cells, HCMV-luciferase reporter, 72 h; hits give low values | activity change, negative = inhibition, % at 57.5 µM | 410,000 tested, 4.5% active | AID 1259415, 2018; in the data active means activity change below about -60%; inconclusive means no clear call, values can overlap the other calls; inactive means above about -39%; further: on the % scale 0 is the no-effect control and ±100 the full control effect
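Compounds were evaluated in HFFs infected with an HCMV luciferase reporter virus (MOI 1 PFU/cell). Luciferase in lysates collected 72 h post infection served as the replication measure.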
Pf growth 48h: Primary qHTS for delayed death inhibitors of the malarial parasite plastid, 48 hour incubation. P. falciparum luciferase growth in erythrocytes, 48 h. Potency, µM (top dose mostly 28.7 µM), without a hit: top-dose activity change, negative = inhibition, hits mostly inhibitors. 310,000 tested, 5.9% active; further: potency means the concentration at half of the fitted maximal effect; on the % scale 0 is the no-effect control and ±100 the full control effect
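Growth was read as firefly luciferase luminescence after a 48 h, 37 C, 5% CO2 exposure of compounds to reporter-bearing P. falciparum cultures (0.1% parasitemia, 2% hematocrit final) in Albumax-supplemented RPMI 1640.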
Pf growth 96h: Primary qHTS for delayed death inhibitors of the malarial parasite plastid, 96 hour incubation; P. falciparum luciferase reporter growth, 96 h; Potency, µM (doses to about 28.7 µM), for inactives: top-dose activity change, negative = inhibition, most hits filed as inhibitors; 320,000 tested, 6.9% active; AID 504834, 2011; further: potency means the concentration at half of the fitted maximal effect; on the % scale 0 is the no-effect control and ±100 the full control effect
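Delayed-death screen, second-generation endpoint: infected erythrocytes, 2% hematocrit, 0.05% parasitemia final; 96 hours at 37 C, 5% CO2; luciferase detection reagent; luminescence decrease equals reduced growth.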
Active calls of the source: *; ? = inconclusive; nt = not tested or not shown; ! = repeats disagree; [ ] = dose if it differs, or a comment. Unless noted, the call rests on the fitted dose curve; in most records, active means well fitted inhibition curve with a large enough effect; inconclusive means small, poorly fitted or top-dose-only effect, or another doubt; inactive means no such curve, though single readings can be large or run the other way.

SMILES	CHX counter	Shiga inhibitor	HCMV inh	Pf growth 48h	Pf growth 96h
O=C(CSc1nnc(COc2ccccc2)o1)Nc1cc(C(F)(F)F)ccc1Cl	nt	nt	-2	nt	nt
O=C(C[n+]1cccc(NC(=O)c2ccccc2)c1)c1ccc(NC(=O)c2ccccc2)cc1	12	-3	-12	?	?
Cc1ccc(Cl)cc1NC(=O)c1cc(-c2ccc3c(c2)OCCO3)on1	nt	nt	76	nt	nt
COc1cccc2c1OCC(C(=O)Nc1nccs1)=C2	41*	108*	70	-6%[0.00184 µM]	-5%
COc1ccc(Br)cc1CN(C)CC(=O)Nc1c(Cl)cccc1Cl	-2	-6	-61*	4%	?
Cn1c2c(c(=O)n(C)c1=O)C(c1ccc(C(F)(F)F)cc1)CC(=O)N2 (centres undefined)	nt	nt	15	nt	nt
Cc1cc(C)n(C(=O)CNC(=O)c2ccc3c(c2)OCCO3)n1	18	18	-12	24%	1.9µM*
O=[N+]([O-])c1ccc(N2CCOCC2)c2c1no[n+]2[O-]	nt	nt	-101*	nt	nt
Cc1cc(C(=O)N/N=C/c2ccc(Cl)c([N+](=O)[O-])c2)c(C)n1-c1ccc(F)cc1	13	35*	-93*	13µM*	13µM*
COc1ccc(CNS(=O)(=O)c2cc3c(cc2C)n(C)c(=O)c(=O)n3C)cc1	nt	nt	-6	nt	nt
CCC(=O)N1CC2(CC(c3cccc(NC(=O)CC(c4ccccc4)c4ccccc4)c3)=NO2)C[C@H]1C(N)=O (some centres undefined)	-3	-4	4	36%	0%
CC1C(=O)N(Cc2ccccc2F)c2ccccc2N1C(=O)c1c(F)cccc1F (centres undefined)	-7	14	?	?	?
CN(C)S(=O)(=O)N1CCc2ccc(NC(=O)c3ccccc3Cl)cc2C1	11*	14	52	5%	5.9µM*
O=c1c2ccccc2sn1-c1ccccc1	24*	25	-83*	?	nt
c1coc(CNc2c3c(nc4ccccc24)CCC3)c1	-4	4	-69*	?	-20%
O=C1CCSc2ccc(Cl)cc2N1Cc1ccc(Cl)cc1	-5	-7	-15	?	15µM*
O=C(NCc1cccnc1)c1cccc(S(=O)(=O)N2CCCC2)c1	52*	-19	-11	-21%	7%
Cc1ccc(C(=O)N(C)Cc2ccccc2)cc1S(=O)(=O)N1CCOCC1	-3	-6	-22	-29%	23%
COc1ccc(C(=O)Nc2ccc(C(=O)Nc3nccs3)cc2)cc1[N+](=O)[O-]	-4	-9	-35	25%	4%
CCC(=O)NC(c1ccco1)c1cc(Cl)c2cccnc2c1OC (centres undefined)	nt	nt	-4	?	?
CC(=O)N1c2ccc(S(=O)(=O)N(C)CC(=O)NC(C)c3ccccc3)cc2CC1C (centres undefined)	-2	4	-25	-12%	9.3µM*
CCOc1ccc(Nc2nc(Cc3nnc(SCC(=O)c4ccc(C)c(C)c4)o3)cs2)cc1	21*	35	-26	-16%	nt
Cc1nc2ccc(C(=O)N/N=C/c3ccccc3O)cc2[nH]1	44*	84*	51	?	?
O=C(CSc1nnc(NC(=O)C2CC2)s1)Nc1ccccc1C(F)(F)F	-8	4	3	-3%	176%
Cc1cc(C)cc(N(CC(=O)NCc2ccco2)C(=O)c2snc(C(N)=O)c2N)c1	33*	36*	7	-17%	4.7µM*
SMILES	CHX counter	Shiga inhibitor	HCMV inh	Pf growth 48h	Pf growth 96h
CCOc1ccccc1CNC(=O)CCn1ccc2cc(S(=O)(=O)N3CCC(C)CC3)ccc21	nt	nt	-20	nt	nt
S=C(Nc1ccccc1Cl)NC1CCN(Cc2ccccc2)CC1	1	-11	-34	1%	?
Cc1c(Cl)cccc1NC(=S)NC1CCN(Cc2ccccc2)CC1	-3	-17	-91*	?	?
O=C(NCCc1ccc(Cl)cc1)C1CCCN(c2ncnc3c2nc2n3CCCCC2)C1 (centres undefined)	-3	-10	-26	?	?
Cc1ccccc1Nc1ncc(C#N)c(N)n1	16	33*	29	14%	?
CC(C)c1ccc(C2c3[nH]c4ccccc4c3C[C@H]3C(=O)N(c4ccccc4C(=O)N4CCC(C(=O)O)CC4)C(=O)N23)cc1 (some centres undefined)	2	-3	-2	1.7µM*	1.5µM*
CCN(CC)Cc1c(O)ccc2c1O/C(=C\C=C\c1ccccc1)C2=O	16*	106*	?	?	?
Cc1ccc(S(=O)(=O)NC(=O)Nc2ccccc2)cc1	1	4	-21	31%	6.6µM*
CCN(CC)C(=O)CSc1nc2c(c(=O)n(C)c(=O)n2C)n1Cc1ccccc1	nt	nt	2	nt	nt
c1ccc2oc(NC3=NCN(C4CCCCC4)CN3)nc2c1	20*	18	56	88%	92%
Fc1cccc(Cl)c1CNc1n[nH]c(-c2ccco2)n1	nt	nt	84	nt	nt
CCOc1ccc(CCNC(=O)CCc2c(C)nc3cc(-c4ccccc4OC)nn3c2C)cc1	nt	nt	-24	nt	nt
Nc1cc(N)nc(SCCc2ccccc2)n1	16*	26	4	10%	-33%
O=[N+]([O-])c1ccc(CSC2=NCCS2)cc1	27*	nt	-30	32%	-3%
O=C(Cc1cccs1)Nc1nc2c(s1)CCCC2	54*	132*	-73*	43%	6%
COc1ccc(NC(=O)CN2C(=O)c3ccccc3Sc3ccc(C(=O)N4CCOCC4)cc32)c(OC)c1	1	-10	1	10µM*	-14%
CC(C)NCC(O)COC1CCC(C(C)(C)C)CC1 (centres undefined)	-1	-4	?	?	?
Cc1[nH]c2ccccc2c1SCc1nnc(SCc2ccc(Cl)cc2)n1C	-3	-2	-12	15µM*	?
COc1cccc(CNC(=O)CS(=O)(=O)Cc2nc(-c3ccc(C)cc3)oc2C)c1OC	4	1	5	-22%	?
CCOC(=O)N1CCN(C(=O)CCN2C(=O)COc3ccccc32)CC1	-2	20	-62*	7%	15%
COc1ccc(-c2[nH]nc3nc(-c4cc(Br)ccc4OC)cc(C(=O)O)c23)cc1	nt	nt	20	nt	nt
CCc1nc(SCC(=O)c2ccc(C)c(C)c2)n[nH]1	12	70*	18	15%	2%
Cc1ccc(C2Nc3ccccc3C(=O)N2CCCN2CCOCC2)cc1 (centres undefined)	8	15	25	-10%	4%
Cc1ccc(NC(=O)CO/N=C(\N)c2ccccc2)cc1C	nt	nt	-19	nt	nt
Cc1nc(-c2ccc(S(=O)(=O)Nc3ccc(Cl)c(C(F)(F)F)c3)cc2)co1	nt	nt	2	nt	nt
O=C(C(Sc1ccccc1)c1ccccc1)N1CCN(c2ccccc2)CC1 (centres undefined)	-1	-12	-11	?	?
CCOC(=O)/C=C/C(=O)OCC(=O)Nc1ccc(Cl)cn1	17	15	-30	nt	?
COc1ccc(NC(=O)CSc2nnc(C3CCCCC3)o2)c(OC)c1	-3	20	-14	7%	-1%
CCC(C)Sc1nnc(CSc2nc(C)cc(C)n2)n1C (centres undefined)	9	2	-23	?	13µM*
Cc1c(C(=O)N(C)C)sc2c1c(=O)n(-c1ccccc1C(F)(F)F)c(=O)n2Cc1ccccc1C#N	nt	nt	4	nt	nt

Source: PubChem (National Center for Advancing Translational Sciences (NCATS))
